Here are results for 8 compounds from PubChem BioAssay (NCI).

About 83,000 compounds went through this panel and 20% of them were active in at least one assay; those are over-represented in the sample as a whole.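 96-well plates, one dose, 48 hours. Percent growth reported; active if below 10.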 Unmarked numbers belong to inactive results. The source made the active and inactive calls.

Test systems include SK-MEL-2 melanoma; EKVX NSCLC; SN12C renal; UO-31 renal; TK-10 renal; ACHN renal; CAKI-1 renal; A498 renal; MOLT-4 leukemia; SR leukemia; RPMI-8226 leukemia; OVCAR-8 ovarian; OVCAR-5 ovarian; OVCAR-4 ovarian; SK-OV-3 ovarian; IGROV1 ovarian; OVCAR-3 ovarian; HS 578T breast; NCI/ADR-RES ovarian.
Assay in all cases: NCI-60 one-dose screen, 48 h (100 = growth as untreated, 0 = no growth, -100 = all killed)
Holding throughout (details): 10 µM unless noted

For `Cc1ccc(C(=O)C2=C(O)C(=O)N(Cc3cccnc3)C2c2ccccc2F)o1` (configuration not stated), the growth in the experiment with SK-MEL-2 melanoma was 92.1%; with EKVX NSCLC, 97.7%; in the experiment with SN12C renal, 95.7%; with UO-31 renal, 93.3%; in the experiment with TK-10 renal it was 104%; with ACHN renal, 98.5%. Moreover, the growth in the experiment with CAKI-1 renal is 105%; with A498 renal, 95%; in the experiment on MOLT-4 leukemia, 90.3%; in the experiment with SR leukemia, 97.3%; in the experiment on RPMI-8226 leukemia, 105%; in the experiment on OVCAR-8 ovarian it was 92.6%. In addition, the growth was 101% in the experiment on OVCAR-5 ovarian; 106% with OVCAR-4 ovarian; 94.5% in the experiment with SK-OV-3 ovarian; 68.2% in the experiment on IGROV1 ovarian; 97.4% in the experiment with OVCAR-3 ovarian; 102% in the experiment on HS 578T breast. The growth in the experiment on NCI/ADR-RES ovarian is 98.9%.
In the case of `CC1(c2ccccc2)NC(=O)N(NC(=O)CSc2nc(-c3cccs3)nc3ccccc23)C1=O` (configuration not stated), the growth was 89.8% in the experiment on SK-MEL-2 melanoma; 93% with EKVX NSCLC; 100% with SN12C renal; -6.98% (active) in the experiment on UO-31 renal; 113% in the experiment on TK-10 renal; 91.5% with ACHN renal. In addition, the growth was 72.3% in the experiment with CAKI-1 renal; 71.4% in the experiment on A498 renal; 73.5% in the experiment with MOLT-4 leukemia; 67% with SR leukemia; 72.9% in the experiment on RPMI-8226 leukemia; 82.4% with OVCAR-8 ovarian. The growth with OVCAR-5 ovarian was 76.7%; in the experiment with OVCAR-4 ovarian, 106%; with SK-OV-3 ovarian, 124%; in the experiment with IGROV1 ovarian, 88.6%; with OVCAR-3 ovarian, 95.9%; in the experiment on HS 578T breast it was 101%. Besides, in the experiment on NCI/ADR-RES ovarian, the growth was 87.9%.
In the case of `CC/C=C\CCC/C=C1/C(=O)C=C[C@@H]1C/C=C\CCCC(=O)O`, the growth in the experiment on SK-MEL-2 melanoma is 89.4%; in the experiment with EKVX NSCLC, 103%; in the experiment on SN12C renal, 48.4%; in the experiment with UO-31 renal, 70.8%; in the experiment on TK-10 renal, 114%; with ACHN renal it was 42.9%. For the same compound, the growth with CAKI-1 renal is 60.1%; in the experiment on A498 renal, 103%; with MOLT-4 leukemia, 6.84% (active); in the experiment with SR leukemia, 8.78% (active); with RPMI-8226 leukemia, 6.36% (active); in the experiment with OVCAR-8 ovarian, 9.28% (active). Besides, the growth in the experiment with OVCAR-5 ovarian is 72.6%; in the experiment on OVCAR-4 ovarian, 92.5%; in the experiment on SK-OV-3 ovarian, 124%; in the experiment with IGROV1 ovarian, 104%; in the experiment on OVCAR-3 ovarian it was 43.6%; in the experiment with HS 578T breast it was 45.7%. Also, the growth in the experiment on NCI/ADR-RES ovarian is 19%.
For `COc1ccc(-c2cc(-c3ccc(Nc4nc(Nc5ccc(Cl)cc5)nc(Nc5ccc(Cl)cc5)n4)cc3)nc(N)c2C#N)cc1`, the growth in the experiment on SK-MEL-2 melanoma is 13.1%; in the experiment with EKVX NSCLC it was -27.1% (active); with SN12C renal, 58.3%; in the experiment on UO-31 renal, -46.7% (active); in the experiment with TK-10 renal, -67.3% (active); in the experiment on ACHN renal it was -59.5% (active). Moreover, the growth was 44.2% in the experiment with CAKI-1 renal; 65.7% with A498 renal; 15.9% with MOLT-4 leukemia; 5.37% (active) with SR leukemia; -23.5% (active) in the experiment with RPMI-8226 leukemia; 39.8% in the experiment with OVCAR-8 ovarian. In addition, the growth with OVCAR-5 ovarian is 37%; in the experiment with OVCAR-4 ovarian it was 14.6%; in the experiment on SK-OV-3 ovarian it was 104%; in the experiment with IGROV1 ovarian, 6.53% (active); in the experiment on OVCAR-3 ovarian, -15.5% (active); with HS 578T breast, 29.2%. Also, the growth in the experiment on NCI/ADR-RES ovarian was 51%.
On to `CCN(CC)c1nc(SCC(=O)Nc2nc3ccc(C)cc3s2)nc(-c2ccccc2)c1C#N`, for which the growth in the experiment on SK-MEL-2 melanoma was 92%; in the experiment on EKVX NSCLC, 81%; with SN12C renal, 94%; in the experiment on UO-31 renal it was 68.8%; in the experiment with TK-10 renal, 94.6%; in the experiment with ACHN renal it was 94.8%. The growth with CAKI-1 renal was 75.4%; in the experiment on A498 renal it was 81%; in the experiment with MOLT-4 leukemia, 79.7%; with SR leukemia, 2.23% (active); in the experiment on RPMI-8226 leukemia, 61.4%; with OVCAR-8 ovarian, 89.5%. Further, the growth is 77.4% in the experiment on OVCAR-5 ovarian; 80.7% in the experiment on OVCAR-4 ovarian; 93.7% in the experiment with SK-OV-3 ovarian; 65.7% in the experiment with IGROV1 ovarian; 93.2% with OVCAR-3 ovarian; 83.4% with HS 578T breast. Further, the growth in the experiment with NCI/ADR-RES ovarian was 96.4%.
In the case of `O=C(NC(CSSCC(NC(=O)c1ccccc1)C(=O)O)C(=O)O)c1ccccc1` (configuration not stated), the growth with SK-MEL-2 melanoma was 97.3%; in the experiment with EKVX NSCLC it was 103%; in the experiment on SN12C renal it was 102%; with UO-31 renal it was 91.8%; with TK-10 renal it was 101%; in the experiment on ACHN renal, 102%. In addition, the growth in the experiment on CAKI-1 renal was 91.6%; with A498 renal it was 86.1%; in the experiment with MOLT-4 leukemia it was -1.1% (active); in the experiment with SR leukemia, 15.3%; with RPMI-8226 leukemia, 104%; in the experiment with OVCAR-8 ovarian it was 104%. Moreover, the growth in the experiment with OVCAR-5 ovarian is 105%; in the experiment on OVCAR-4 ovarian, 128%; in the experiment on SK-OV-3 ovarian it was 102%; in the experiment with IGROV1 ovarian it was 96.7%; with OVCAR-3 ovarian, 99.6%; in the experiment on HS 578T breast it was 96.3%. In addition, in the experiment with NCI/ADR-RES ovarian, the growth was 97.3%.
For the compound `O=c1cc(C2NNC(=S)N2)c2ccc3ccccc3c2o1` (configuration not stated), the growth is 106% in the experiment on SK-MEL-2 melanoma; 64.5% with EKVX NSCLC; 100% in the experiment with SN12C renal; 70.6% with UO-31 renal; 126% with TK-10 renal; 94.7% in the experiment on ACHN renal. Moreover, the growth in the experiment with CAKI-1 renal was 85.1%; with A498 renal, 88.1%; in the experiment on MOLT-4 leukemia it was 102%; with SR leukemia, 97.8%; in the experiment with RPMI-8226 leukemia it was 74.8%; with OVCAR-8 ovarian it was 97.4%. Also, the growth with OVCAR-5 ovarian is 109%; in the experiment with OVCAR-4 ovarian it was 101%; in the experiment with SK-OV-3 ovarian, 97.2%; in the experiment with IGROV1 ovarian, 76.8%; in the experiment on OVCAR-3 ovarian it was 106%; in the experiment with HS 578T breast, 71%. In addition, the growth in the experiment with NCI/ADR-RES ovarian was 101%.
Take `CC/C=C/C/C=C/C/C=C/C/C=C/C/C=C/C/C=C/CCC(=O)Nc1ccn([C@@H]2O[C@H](CO)[C@@H](O)C2(F)F)c(=O)n1`: the growth in the experiment with SK-MEL-2 melanoma was 83.1%; in the experiment on EKVX NSCLC it was 70%; in the experiment with SN12C renal, -2.1% (active); in the experiment on UO-31 renal it was 3.26% (active); with TK-10 renal, 67.9%; in the experiment with ACHN renal it was 6.15% (active). For the same compound, the growth in the experiment with CAKI-1 renal was 12.4%; with A498 renal, 16.6%; in the experiment with MOLT-4 leukemia it was 1.85% (active); in the experiment with SR leukemia, 18.5%; in the experiment on RPMI-8226 leukemia it was 28.1%; with OVCAR-8 ovarian it was 10%. For the same compound, the growth in the experiment on OVCAR-5 ovarian was 50.1%; with OVCAR-4 ovarian, 73.8%; in the experiment on SK-OV-3 ovarian it was 22%; in the experiment on IGROV1 ovarian it was 57.5%; with OVCAR-3 ovarian, 53.4%; in the experiment with HS 578T breast, 76.1%. The growth with NCI/ADR-RES ovarian was 14.1%.
